104 compounds from PubChem BioAssay AID686978 (National Center for Advancing Translational Sciences (NCATS), 2013) can be followed below.

Values joined by “and” are separate entries in the source; they are usually repeats but may differ in a detail not shown here. Equal values may be shown once. Out of some 420,000 compounds screened, about 64,000 (15%) were called active. Not shown: some 27% with an inconclusive outcome. Calls come from the whole dose curve; as a rule, active = well fitted inhibition curve with a large enough effect; inconclusive = small, poorly fitted or top-dose-only effect; inactive = flat fitted curve, though single readings scatter. These entries were drawn from the full list. Entries that show only a call come without a potency.
Potency is the fitted concentration of half-maximal effect.

A short description of this experiment: qHTS for Inhibitors of human tyrosyl-DNA phosphodiesterase 1 (TDP1): qHTS in cells in absence of CPT. Note: nearly all actives have a fitted effect of over 55% in size. The following applies: DT40 Tdp1-/- hTDP1 cells, no CPT, ATP luminescence, 48 h; activity change, negative = growth inhibition: at 46.2 µM (top of the series). The method, boiled down: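 Growth of hTDP1-complemented DT40 Tdp1-knockout cells is measured by ATP luminescence after at least 48 hr compound exposure at 37 °C, with DMSO substituting for the 20 nM CPT used in the parallel screen.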
Consider `Cc1cccc(C(=O)OCC(=O)Nc2ccc(F)cc2)c1`, for which the Potency result was “inactive”.

As for `CCOc1ccc(N2CC(C(=O)NCc3ccccn3)CC2=O)cc1` (centres undefined), the Potency entry was “inactive”.

Take `COC(CCN(C)C)(c1ccccc1)c1ccccc1`: the Potency result is “inactive”.

For the compound `CCOC(=O)C1=CN(Cc2ccc(Br)cc2)S(=O)(=O)NC1C` (centres undefined), the Potency entry is “inactive”.

As for `COc1ccc(CC(=O)Nc2ccccc2NC(=O)c2ccco2)cc1OC`, the Potency result is “inactive”.

For the compound `CCC(=O)N1CCc2cc(S(=O)(=O)NC(C(=O)N3CCc4ccccc4C3)C(C)C)ccc21` (centres undefined), the Potency entry was “inactive”.

In the case of `O=C(Nc1cccc2ccccc12)NC1CC1`, the Potency result is “inactive”.

With `CC(C)CNC(=O)C(=O)NCC(c1ccc2c(c1)OCO2)N1CCOCC1` (centres undefined), the Potency entry is “inactive”.

For the compound `Cc1ccc(S(=O)(=O)N2CCOCC2)cc1NC(=O)COC(=O)c1cnccn1`, the Potency result is “inactive”.

As for `O=S(=O)(NCCc1ccccn1)c1cc(Cl)cc(Cl)c1O`, the Potency entry is “inactive”.

On to `CCC(CC)c1nn2cc(-c3ccccc3)nc2s1`, for which the Potency result is “inactive”.

On to `CCOC(=O)C1=C(C)NC(C)=C(C(=O)OCC)C1c1ccccn1`, for which the Potency result was “inactive”.

Turning to `C[C@H](NC(=O)OC(C)(C)C)c1nnc(SCC(N)=O)o1`, the Potency result was “inactive”.

Take `CN=c1scc(-c2cc(OC)ccc2OC)n1/N=C/c1c(C)[nH]c2ccccc12`: the Potency was 16.4 µM (active).

Regarding `COc1ccc(CCNC(=O)Cc2ccc(C)cc2)cc1OC`, the Potency entry was “inactive”.

With `COc1cccc(/C=N/Nc2cc(C)nc(-c3ccccc3O)n2)c1O`, the Potency is 8.2 µM (active).

In the case of `O=c1c(-c2ccccc2Cl)c[nH]n1-c1ccccc1`, the Potency entry was “inactive”.

In the case of `N=c1n(Cc2ccc(Cl)cc2)c2ccccc2n1CC(O)c1ccco1` (centres undefined), the Potency is 5.8 µM (active).

On to `CC(Oc1ccc(F)cc1F)C(=O)/C=C/N(C)C` (centres undefined), for which the Potency result was “inactive”.

With `COc1ccc(-c2cn[nH]c2-c2ccc(OC)cc2)cc1`, the Potency result is “inactive”.

As to `CC(=O)CSc1nc(CCc2ccccc2)c(C#N)c(=O)[nH]1`, the Potency result is “inactive”.

Take `CC(C)(C)OC(=O)C1=C(CO)CS[C@@H]2[C@H](NC(=O)Cc3ccccc3)C(=O)N12`: the Potency result is “inactive”.

In the case of `CS(=O)(=O)c1ccc(Cl)c(NC(=O)COC(=O)c2cccc(S(=O)(=O)N3CCCC3)c2)c1`, the Potency result was “inactive”.

Consider `CCc1cccc(NC(=O)c2cc(-c3ccccc3)n[nH]2)c1`, for which the Potency entry was “inactive”.

As for `CCOC(=O)c1sc(-c2cccc([N+](=O)[O-])c2)cc1N`, the Potency entry is “inactive”.

With `O=C(O)CSCC(=O)Nc1cccc(C(F)(F)F)c1`, the Potency result is “inactive”.

As to `O=C(COC(=O)c1cccc(Cl)c1)Nc1ccc2[nH]c(=O)[nH]c2c1`, the Potency entry is “inactive”.

For `Cc1ccc(C(=O)C[n+]2cc(-c3ccccc3)n3c2CCCCC3)cc1`, the Potency was 3.16 µM (active) and 1.46 µM (active).

Turning to `COc1ccc(CN2C(=O)C(CC(=O)NCc3cccc4ccccc34)CC(C(=O)N3CCOCC3)=C2C)cc1` (centres undefined), the Potency entry was “inactive”.

Consider `COc1ccc(N2CCN(CCCNC(=O)C3CCN(S(=O)(=O)N4CCOCC4)CC3)CC2)cc1`, for which the Potency entry was “inactive”.

For `CC(=O)Nc1ccc(CN2CCC(Oc3ccc(C(=O)N4CCCC4)cc3)CC2)cc1`, the Potency entry was “inactive”.

On to `Cc1noc(C)c1S(=O)(=O)N(C)C[C@H]1Oc2c(NC(=O)Nc3ccc4c(c3)OCO4)cccc2C(=O)N([C@H](C)CO)C[C@@H]1C`, for which the Potency entry is “inactive”.

In the case of `Cc1ccc(C(=O)NC(C)C(c2cccs2)N2CCOCC2)cc1C` (centres undefined), the Potency is 18.4 µM (active).

Turning to `Cc1ccc(CCNC(=O)CN2C(=O)CSc3ccc(S(=O)(=O)N4CCOCC4)cc32)cc1`, the Potency was 20.6 µM (active).

`Cc1cc(NC(=O)CSCc2nc(-c3cccc(Cl)c3)oc2C)no1`: the Potency entry is “inactive”.

For `CC1=NNC(=O)C1CCC(=O)N/N=C\c1ccc(Cl)c(Cl)c1` (centres undefined), the Potency result was “inactive”.

As for `Cc1nc2c(OCc3cccc(Cl)c3)cccn2c1N(C)CC1CC1`, the Potency is 20.6 µM (active).

As for `O=C(C1CCCO1)N1CCN(C(=O)C23CC4CC(CC(C4)C2)C3)CC1` (centres undefined), the Potency result was “inactive”.

Turning to `COC(=O)C1(C)NC(c2ccc(F)cc2)C2C(=O)N(c3ccccc3)C(=O)C21` (centres undefined), the Potency result was “inactive”.

Take `O=C1OC(c2ccc(Cl)cc2)=N/C1=C\c1cccnc1`: the Potency was 16.4 µM (active).

As to `O=S(=O)(Nc1cccc(Oc2ccc(Cl)cc2)n1)c1ccc(F)cc1`, the Potency entry is “inactive”.

`Cc1nnc(SCC(=O)N(C(C)C)C(C)C)nc1C`: the Potency entry was “inactive”.

Take `CC1CCCC(NC(=O)CSc2nccn2C)C1C` (centres undefined): the Potency entry is “inactive”.

As for `CCCN(CCC)CCCNC(=O)CNC(=O)c1nn(-c2ccc(OC)cc2)c(=O)c2ccccc12`, the Potency result was “inactive”.

As to `OC(c1nc2ccccc2[nH]1)C(O)C(O)C(O)c1nc2ccccc2[nH]1` (centres undefined), the Potency entry was “inactive”.

Consider `COc1ccc(N2CC(C(=O)NCCS(=O)(=O)N3CCN(c4ccccc4)CC3)CC2=O)cc1` (centres undefined), for which the Potency result was “inactive”.

As for `CCOC(=O)N1CCN(CC(=O)Nc2cc(C)nn2-c2nc3ccccc3s2)CC1`, the Potency is 23.1 µM (active).

As to `COc1cc(C)c(Cl)cc1S(=O)(=O)n1ccnc1`, the Potency entry is “inactive”.

`COc1cc2c(cc1OC)C(Cc1cc(OC)c(OC)cc1[N+](=O)[O-])=NCC2`: the Potency was 11.6 µM (active).

Consider `O=c1nc(N/N=C/c2ccco2)cn[nH]1`, for which the Potency result is “inactive”.

For the compound `CCc1ccc(CNC(=O)C2CCN(c3nnc(C)c4c(C)n(-c5ccc(C)cc5)nc34)CC2)cc1`, the Potency was 5.17 µM (active).

Regarding `COc1ccc(-c2nc3nc(C)cc(C)n3c2Nc2c(C)cccc2C)cc1`, the Potency was 18.4 µM (active).

As for `O=C(Nc1cccc(Cl)c1)Nc1ccccc1NS(=O)(=O)c1cccs1`, the Potency entry is “inactive”.

Regarding `C=C1O[C@@](CO)(n2cnc3c(N)ncnc32)[C@H](O)[C@@H]1O`, the Potency entry was “inactive”.

For the compound `CC(=O)NCC(O)c1ccc([N+](=O)[O-])cc1` (centres undefined), the Potency result was “inactive”.

Take `CC12CN(NC(=O)c3ccc(Cl)cc3)C3(C#N)CC1CCC23C` (centres undefined): the Potency entry was “inactive”.

On to `Cc1ccc(C(=O)NCC(=O)O)s1`, for which the Potency result was “inactive”.

Turning to `Cc1cccc(CSc2ccc(-c3cccs3)nn2)c1`, the Potency result was “inactive”.

On to `CC1=NNC(=O)C1CC(=O)N/N=C/c1ccncc1` (centres undefined), for which the Potency result is “inactive”.

For `C#CCOCCOCCOCCNc1nc(N2CCN(C(=O)C([C@@H](C)CC)n3cc(C(N)COC(=O)C(F)(F)F)nn3)CC2)nc(N2CCN(C(=O)[C@H](Cc3ccc(O)cc3)n3cc(C(N)[C@H](C)CC)nn3)CC2)n1` (some centres undefined), the Potency entry was “inactive”.

`CC1CC(=O)N(CC(=O)Nc2cccc(Cl)c2)c2ccccc2S1(=O)=O` (centres undefined): the Potency entry was “inactive”.

As for `CC(=O)N(CN1C(=O)C2C3C=CC(C3)C2C1=O)c1cccc(Cl)c1` (centres undefined), the Potency result is “inactive”.

Take `CO/N=C/CC(=O)c1ccc(OC)cc1`: the Potency entry is “inactive”.

Take `COc1ccc(N2CCN(C(=O)C3CCN(C(=O)c4ccccc4Cl)CC3)CC2)cc1`: the Potency result was “inactive”.

For `CCCCCn1nnnc1-c1nc2cc3ccccc3cc2[nH]c1=O`, the Potency is 2.59 µM (active).

Turning to `C=CCn1c(=N)n(CC(O)COc2ccc(OC)cc2)c2ccccc21` (centres undefined), the Potency is 20.6 µM (active).

Turning to `COc1ccc(-c2noc(CSc3nnc(-c4ccccc4)n3-c3ccc(F)cc3)n2)c(OC)c1`, the Potency is 20.6 µM (active).

As for `CCn1c(SCC(=O)NCC2CCCO2)nc2cc(S(=O)(=O)N3CCCCC3)ccc21` (centres undefined), the Potency result was “inactive”.

Take `Nc1ccccc1SC(C[N+](=O)[O-])c1ccccc1` (centres undefined): the Potency is 2.31 µM (active).

For `C[C@H](CO)N1C[C@H](C)[C@@H](CN(C)C(=O)Nc2ccc3c(c2)OCO3)Oc2c(cccc2N(C)C)C1=O`, the Potency result was “inactive”.

On to `N/C(=N\OC(=O)/C=C/c1ccccc1)c1ccc(Br)cc1`, for which the Potency entry is “inactive”.

Turning to `CNC(=S)N/N=C/c1cn(Cc2ccc(C)cc2)c2ccccc12`, the Potency is 18.4 µM (active).

With `Cc1ccc(C)c2[nH]c(=O)c(CCNC(=O)CC(C)C)cc12`, the Potency entry is “inactive”.

For the compound `Cc1ccc(C(=O)N/C(=C\c2cn(S(=O)(=O)N(C)C)c3ccccc23)C(=O)N2CCCC2)cc1`, the Potency result is “inactive”.

Take `COc1ccc(NC(=O)COC(=O)c2ccncc2)c(OC)c1`: the Potency result is “inactive”.

Turning to `CC(=O)N/C(=C\c1ccccc1)C(=O)OC(C)C(=O)N(C)c1ccccc1` (centres undefined), the Potency entry was “inactive”.

Regarding `CCCC(=O)Nc1c(O)c2ccccc2[nH]c1=O`, the Potency result was “inactive”.

With `CCCCSc1[nH]c(=O)c(C(=O)OCC)cc1C#N`, the Potency result is “inactive”.

`CC(=O)C1C(c2ccc(Cl)cc2)NC(=O)NC1(O)C(F)(F)F` (centres undefined): the Potency result was “inactive”.

On to `CC(=O)c1ccc[n+](C(C)CCC(C)[n+]2cccc(C(C)=O)c2)c1` (centres undefined), for which the Potency result is “inactive”.

For the compound `O=C(c1ccc2c(c1)N(Cc1ccccc1)C(=O)c1ccccc1S2(=O)=O)N1CCCC1`, the Potency was 23.1 µM (active).

On to `O=C(COc1ccc(Cl)cc1)NCc1nnc(SCC(=O)NCC2CCCO2)o1` (centres undefined), for which the Potency result was “inactive”.

In the case of `CC(C)(C)C(=O)CSc1ccc(S(=O)(=O)N2CCCC2)cn1`, the Potency result is “inactive”.

As for `COc1cc(OC)c(-n2c(C)cc(C=O)c2C)cc1Cl`, the Potency entry is “inactive”.

As to `C=CCNC(=S)N/N=C/c1ccc(C)s1`, the Potency is 7.31 µM (active).

For `O=C(Nc1ccn(Cc2ccccc2)n1)c1n[nH]c([N+](=O)[O-])c1Cl`, the Potency entry is “inactive”.

Consider `COc1cc(SC)ccc1C(=O)Nc1nc(C)cs1`, for which the Potency was 11.6 µM (active).

Take `O=C1C=C(NCCNc2c(F)c(F)c(CO)c(F)c2F)CCC1`: the Potency entry was “inactive”.

With `CCN(CC)CCNC(=O)c1cc(S(C)(=O)=O)ccc1OC`, the Potency result was “inactive”.

`COC(=O)c1cc(NC(=O)CCc2c(C)nc3c4c(C)cc(C)nc4nn3c2C)cc(C(=O)OC)c1`: the Potency entry was “inactive”.

Take `CCN(CC)CCN1C(=O)C(=O)/C(=C(/O)c2ccccc2)C1c1ccccc1F` (centres undefined): the Potency result is “inactive”.

As to `CCCNS(=O)(=O)c1ccc(CCC(=O)NCc2cccnc2)cc1`, the Potency entry was “inactive”.

Consider `CCCCC(=O)N/N=C(\C)CC(=O)Nc1cc(Cl)ccc1OC`, for which the Potency result was “inactive”.

On to `COc1ccc(CNC(=O)C(C)NCc2ccccc2Cl)cc1` (centres undefined), for which the Potency entry is “inactive”.

For the compound `COc1c(C(C)C)oc2cc3oc(=O)ccc3cc12`, the Potency entry is “inactive”.

Consider `C[C@H]1CC[C@]2(O[C@@H](CCO)C[C@@H](O)[C@@H]2O)O1`, for which the Potency entry was “inactive”.

As for `Cc1ccc(N2C(=O)c3ccccc3C2(O)c2ncc[nH]2)cc1` (centres undefined), the Potency result is “inactive”.

Turning to `O=C(NC1CCC(O)CC1)c1ccc(S(=O)(=O)NCc2ccco2)cc1` (centres undefined), the Potency result was “inactive”.

`Cc1nc([N+](=O)[O-])c(NCCCO)n1Cc1ccccc1`: the Potency result was “inactive”.

On to `C=CCn1c(P(C)(=O)O)nc2ccccc21`, for which the Potency result was “inactive”.

Turning to `CC[C@@H](C)[C@@H](C(=O)N1CCN(C(=O)OC(C)(C)C)CC1)n1cc(CCC(=O)O)nn1`, the Potency entry was “inactive”.

On to `COc1ccc(C(C(=O)NC2CCCCC2)N(C(=O)Cc2c[nH]c3ccccc23)c2ccccc2)cc1OC` (centres undefined), for which the Potency is 18.4 µM (active).

For `CN(Cc1nc2ccccc2s1)C(=O)c1ccc(F)cc1`, the Potency entry is “inactive”.

With `CC1(C)C(c2cccs2)=[N+]([O-])C2(CCCCC2=O)N1O` (centres undefined), the Potency entry is “inactive”.
